Test results reported in PubChem BioAssay (NCATS).
Several values for one entry are separate records, joined by “and”; a condition that tells them apart may be missing. Equal values may be shown once. Records with an inconclusive call do not appear. Entries that show only a call come without a potency. Activity calls are given as the source filed them. Calls follow the shape of the dose curve; as a rule, active = well fitted cell-killing curve with a large enough effect; inconclusive = small, poorly fitted or top-dose-only effect; inactive = no such curve, though single readings can be large or run the other way.

Experiment: qHTS of pediatric cancer cell lines to identify multiple opportunities for drug repurposing: Confirmatory screen for U-2 OS cells (AID 1347122); also: nearly all actives have a fitted effect of over 65% in size
Details: U-2 OS osteosarcoma cell viability; series mostly up to 45.9 µM
Method in brief: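 Viability after 48 h compound treatment at 37C, 500-1,000 cells/well, read as ATP luminescence with CellTiter-Glo. Primary screens used 11-point (MIPE, 0.78 nM-46 µM) or 8-point (NPC, 0.59 nM-46 µM) final concentrations; follow-up screens used 11-point dilutions.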
Potency is read from the fitted curve at half-maximal effect.

| SMILES | Potency |
| --- | --- |
| C[C@H]1O[C@@H](O[C@H]2[C@@H](O)C[C@H](O[C@H]3[C@@H](O)C[C@H](O[C@H]4CC[C@@]5(C)[C@H](CC[C@@H]6[C@@H]5CC[C@]5(C)[C@@H](C7=CC(=O)OC7)CC[C@]65O)C4)O[C@@H]3C)O[C@@H]2C)C[C@H](O)[C@@H]1O | 165 nM (active) |
| C=C(C)[C@H]1Cc2c(ccc3c2O[C@@H]2COc4cc(OC)c(OC)cc4[C@@H]2C3=O)O1 | inactive |
| O=P1(NCCCl)OCCCN1CCCl (stereo unspecified) | inactive |
| C[C@@H]1O[C@@H](O[C@H]2C[C@@H](O)[C@]3(CO)[C@H]4[C@H](O)C[C@]5(C)[C@@H](C6=CC(=O)OC6)CC[C@]5(O)[C@@H]4CC[C@]3(O)C2)[C@H](O)[C@H](O)[C@H]1O | 131 nM (active) and 89.1 nM (active) |
| Cn1cc(C2=C(c3cn(C4CCN(Cc5ccccn5)CC4)c4ccccc34)C(=O)NC2=O)c2ccccc21 | inactive |
| Cc1sc2c(c1C)C(c1ccc(Cl)cc1)=N[C@@H](CC(=O)OC(C)(C)C)c1nnc(C)n1-2 | inactive |
